# Experimental data from the supplement of paper PMC10981050.
# Values joined by “and” are separate entries in the source; they are usually repeats but may differ in a detail not shown here. Equal entries are not always repeated. Structures can show the parent of a compound that is named as a salt.
# What was measured:
# Assay in all cases: cell viability relative to vehicle control; higher = less cytotoxic
# Settings in all cases: 10 µM
# [1] = test system: K562
# Method in brief: (§1)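 Four leukaemia lines, as CRISPR-edited mutant clones and isogenic wild-type clones, were tested against Selleck bioactive, kinase and epigenetic probe libraries after removal of identity-inconsistent compounds. Cells were exposed to a single 10 µM dose for 48 h, and CellTiter-Glo luminescence was then read. Viability was calculated relative to the on-plate vehicle control.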
# [2] = test system: MARIMO
# Method in brief: as §1
# [3] = test system: MOLM14
# Method in brief: as §1
# [4] = test system: OCI-AML2
# Method in brief: as §1
Structure (SMILES),cell viability ([1]; SRSF2 genotype: SRSF2 P95H/wt),cell viability ([1]; SRSF2 genotype: SRSF2 wt/wt),cell viability ([2]; SRSF2 genotype: SRSF2 P95H/wt),cell viability ([2]; SRSF2 genotype: SRSF2 wt/wt),cell viability ([3]; SRSF2 genotype: SRSF2 P95H/wt),cell viability ([3]; SRSF2 genotype: SRSF2 wt/wt),cell viability ([4]; SRSF2 genotype: P95H/wt),cell viability ([4]; SRSF2 genotype: wt/wt)
O=C([O-])[O-].[Li+].[Li+] [Lithium carbonate],111% and 113%,108%,99.6%,112%,105%,108%,117%,96.9%
C=C[C@]1(C)C[C@@H](OC(=O)CSCCN(CC)CC)[C@]2(C)[C@H](C)CC[C@]3(CCC(=O)[C@H]32)[C@@H](C)[C@@H]1O [Tiamulin fumarate],85.7% and 84.7%,89.8%,93.4%,91.3%,94.2%,93.7%,88.6%,96.6%
Clc1ccc(C2(c3ccc(-c4cn[nH]c4)cc3)CCNCC2)cc1,44.6% and 48.5%,34.5%,40.3%,45%,24.2%,12.5%,21.6%,27.4%
Cc1cc(C#N)cc(C)c1Oc1nc(Nc2ccc(C#N)cc2)nc(N)c1Br [Etravirine (TMC125)],101% and 96.6%,94.6%,97%,108%,107%,102%,99.5%,117%
Cc1cc(C)nc(NS(=O)(=O)c2ccc(NC(=S)NC(=O)COc3ccc(Br)cc3Cl)cc2)n1,91.4% and 83.1%,85.5%,82.3%,90.7%,83.5%,91.1%,88.6%,84.6%
COc1ccc(-c2cnc3c(-c4cccc5ncccc45)cnn3c2)cc1,98.9% and 100%,92.7%,104%,112%,93%,108%,90.4%,91.5%
COc1ccc(-c2cc(=O)c3c(O)cc(O)cc3o2)cc1O [Diosmetin (Luteolin 4-methyl ether)],86.7% and 96.9%,83.9%,105%,121%,50.9%,53.6%,81%,74.6%
COC(=O)[C@H](CCSC)NC(=O)c1ccc(NC[C@@H](N)CS)cc1-c1ccccc1,104% and 105%,110%,77.4%,78.5%,83.4%,90.1%,113%,113%
CC1CCC2(C(=O)O)CCC3(C)C(=CCC4C5(C)CCC(OC6OCC(O)C(O)C6O)C(C)(C)C5CCC43C)C2C1(C)O (centres undefined) [Ziyuglycoside II],100% and 99.1%,101%,97.4%,99%,103%,99%,99.6%,95.6%
CC(=O)OCC(=O)NCCCOc1cccc(CN2CCCCC2)c1 [Roxatidine acetate HCl],102% and 97.3%,96.1%,93.7%,103%,101%,101%,92%,94.8%
Fc1ccc(Cl)cc1-c1nc(Nc2ccncc2)c2nccnc2n1,86.8% and 88.9%,79.9%,92.1%,104%,108%,96%,104%,103%
COc1ccc(COc2cc3oc(=O)c4cc(C(C)O)ccc4c3cc2OC)cc1 (centres undefined) [Palomid 529],101% and 111%,104%,105%,103%,102%,101%,106%,97.2%
CC(O)c1cc(C(=O)N[C@@H](C)Cn2ccc(-c3ccc(C#N)c(Cl)c3)n2)n[nH]1 (some centres undefined),87.9% and 91.4%,93.3%,90.6%,93.5%,98.8%,98%,91.4%,102%
Cc1ccsc1C(=CCCN1CCC[C@@H](C(=O)O)C1)c1sccc1C [Tiagabine],100% and 93.4%,96.7%,91.8%,109%,97%,101%,89%,111%
Cc1nc2cc(F)c(F)cc2n1-c1cncc(Nc2ccc(C(F)(F)F)cc2)n1,10.5% and 26.5%,28%,8.44%,6.32%,11.7%,2.75%,6.57%,9.7%
CC1(C)CC[C@]2(NC(=O)C(C)(F)F)CC[C@]3(C)[C@H](C(=O)C=C4[C@@]5(C)C=C(C#N)C(=O)C(C)(C)[C@@H]5CC[C@]43C)[C@@H]2C1 [Omaveloxolone (RTA-408)],9.19% and 4.65%,5.62%,1.12%,0.48%,0.3%,0.25%,0.23%,0.32%
CC(C[N+](C)(C)C)OC(N)=O (centres undefined) [Bethanechol chloride],97.9% and 102%,102%,111%,112%,108%,109%,109%,98.2%
COc1ccccc1OCCNCC(O)COc1cccc2[nH]c3ccccc3c12 (centres undefined) [Carvedilol],51.6% and 66.2%,52.8%,53%,56.8%,53.6%,56.4%,56.1%,56.2%
NCC(=O)CCC(=O)O [5-Aminolevulinic acid hydrochloride],94.7% and 105%,103%,109%,101%,99.1%,105%,108%,96.3%
N=C1NC(=O)/C(=C/c2ccc(O)cc2)S1 [Mirin],93.7% and 96.5%,101%,86.4%,87.3%,76.5%,85.1%,64.9%,71%
COc1ccc(C2=NC(c3ccc(Cl)cc3)C(c3ccc(Cl)cc3)N2C(=O)N2CCNC(=O)C2)c(OC(C)C)c1 (centres undefined) [Nutlin-3b],90.3% and 93.2%,89.3%,87.5%,97.1%,77.2%,86.7%,84.5%,89.8%
CCc1nc(-c2cccc(C)c2)c(-c2ccnc(NC(=O)c3ccccc3)c2)s1,75.8% and 73%,66.3%,72.3%,64%,76.5%,86.7%,83.7%,76.5%

Structure (SMILES),cell viability ([1]; SRSF2 genotype: SRSF2 P95H/wt),cell viability ([1]; SRSF2 genotype: SRSF2 wt/wt),cell viability ([2]; SRSF2 genotype: SRSF2 P95H/wt),cell viability ([2]; SRSF2 genotype: SRSF2 wt/wt),cell viability ([3]; SRSF2 genotype: SRSF2 P95H/wt),cell viability ([3]; SRSF2 genotype: SRSF2 wt/wt),cell viability ([4]; SRSF2 genotype: P95H/wt),cell viability ([4]; SRSF2 genotype: wt/wt)
Cc1n[nH]c2ncc(C(=O)N3CCC[C@H]3c3ccc(Cl)cc3)cc12,101% and 98.5%,99.8%,101%,128%,88.8%,105%,91.4%,92.8%
O=C(Nc1ccccc1)Nc1ccc(-c2ccc(C(=O)[C@@H]3CCC[C@H]3C(=O)O)cc2)cc1,96.9% and 97.6%,98.8%,106%,106%,102%,103%,103%,109%
CCOC(=O)C1=C[C@]2(CC)CCCN3CCc4c(n1c1ccccc41)[C@@H]32 [Vinpocetine (Cavinton)],93.6% and 101%,95.6%,96.5%,110%,101%,101%,89.5%,101%
CC(/C=C1\SC(=S)N(CC(=O)O)C1=O)=C\c1ccccc1 [Epalrestat],99.9% and 110%,107%,104%,102%,106%,103%,102%,95.3%
C[N+]1(C)CCCC1C(=O)[O-] (centres undefined) [Stachydrine],99.9% and 99.1%,105%,97.3%,100%,99.6%,104%,106%,102%
CCN(CC)CC#CCOC(=O)C(O)(c1ccccc1)C1CCCCC1 (centres undefined) [Oxybutynin (Ditropan)],97.7% and 102%,104%,82.9%,95.9%,83.5%,100%,91.8%,87%
CN1CCC(c2c(O)cc(O)c3c(=O)cc(-c4ccccc4Cl)oc23)C(O)C1 (centres undefined) [Flavopiridol (Alvocidib) HCl],5.96% and 15.8%,7.9%,11.1%,4.66%,3.87%,0.54%,5.83%,16.3%
C/C=C/c1ccc(OC)cc1 [Trans-Anethole],107% and 99.3%,97.3%,103%,102%,103%,103%,92%,116%
CCOC(=O)C1=C(C)NC(C)=C(C(=O)OC)C1c1cccc(Cl)c1Cl (centres undefined) [Felodipine (Plendil)],72.9% and 78.2%,79.9%,79.2%,88.8%,78.4%,86.3%,78.9%,87.1%
C=CC(=O)N1CCN(C(=O)CNc2cc(I)c(Cl)cc2O)CC1 [K-Ras(G12C) inhibitor 12],78.9% and 84.7%,75.2%,79.8%,83.6%,62.9%,81.2%,93.3%,88.1%
CC(=O)OC(CC(C)C1=C2CC(O)C3C4(C)CCC(=O)C(C)(C)C4CCC3(C)C2(C)CC1)C1OC1(C)C (centres undefined) [Alisol B Acetate],81.3% and 84.2%,87.8%,68.4%,55.6%,72.8%,87.8%,64.1%,68.6%
c1ccc(-c2ccc(C(c3ccccc3)n3ccnc3)cc2)cc1 (centres undefined) [Bifonazole],82.3% and 83.9%,79.7%,81.4%,87.7%,84.5%,94.2%,83.9%,82.7%
Cc1cc(-c2nc(-c3ccc(OC(F)(F)F)cc3)no2)nn1Cc1ccnc(N2CCN(C3CC3)CC2)c1,61.8% and 46.9%,54.1%,63%,53.7%,63.5%,51.8%,52.2%,46.9%
O=C(O)CCCC[C@@H]1SC[C@@H]2NC(=O)N[C@@H]21 [Biotin (Vitamin B7)],101% and 100%,96.3%,104%,103%,102%,108%,102%,99.2%
C[C@@H]1CC(=O)c2c(ccc3c2C(=O)c2cccc(O)c2C3=O)C1,77.9% and 93.8%,94.6%,67.6%,57.6%,53.9%,68.5%,43.4%,43.6%
CC1CCc2cc(F)cc3c(=O)c(C(=O)O)cn1c23 (centres undefined) [Flumequine],96.6% and 94.5%,97.5%,95.6%,104%,95.1%,102%,96.3%,107%
O=C(Nc1cc(Cl)cc2c1[nH]c1cnccc12)c1cccnc1,89% and 95.7%,88.8%,111%,116%,85.2%,101%,86.8%,85.9%
COc1cc(-c2oc3cc(O)cc(O)c3c(=O)c2OC2OC(COC3OC(C)C(O)C(O)C3O)C(O)C(O)C2OC2OC(C)C(O)C(O)C2O)ccc1O (centres undefined) [Typhaneoside],103%,98.7%,93.9%,106%,98.5%,106%,110%,105%
NCCCNCCCCNCCCN [Spermine],104% and 102%,104%,103%,111%,100%,103%,101%,106%
CC(C)[C@H](N)C(=O)OCC(CO)OCn1cnc2c(=O)nc(N)[nH]c21 (some centres undefined) [Valganciclovir Hydrochloride],86.3% and 81.6%,83.1%,90.7%,84.8%,87.2%,88.3%,77%,89.2%
C=C1CC[C@H]2C(=C)CC[C@H]3C(=C)C(=O)O[C@@H]3[C@@H]12 [Dehydrocostus Lactone],25.2% and 23.9%,30.8%,13.7%,16.1%,8.31%,11.1%,3.84%,6.64%
